Assay outcomes deposited in PubChem by National Center for Advancing Translational Sciences (NCATS).
Pol beta inh – DNA polymerase beta (human) inhibition | Pol beta primer extension/strand displacement, fluorescence kinetic | actives 1.3% (n = 340,000) | Potency, µM (doses to about 114 µM), for inactives: at the top dose activity change, negative = inhibition, most hits filed as inhibitors; further: on the % scale 0 is the no-effect control and ±100 the full control effect
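Reaction started by 50 nM substrate onto compound-treated Pol beta (10 nM, 15 min preincubation, room temperature); plates read at 0 min and 10 min. Normalized concentration-effect data fitted by four-parameter Hill equation.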
Pol eta inh-1 – DNA polymerase eta (human) inhibition; Potency, µM (doses to about 114 µM), without a hit: top-dose activity change, negative = inhibition, actives largely listed as inhibitors; recombinant Pol eta, fluorescent DNA replication assay; actives 1.2% (n = 390,000); further: on the % scale 0 is the no-effect control and ±100 the full control effect
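Fluorescent replication assay: 50 nM final substrate added after a 15 min room-temperature compound preincubation with 10 nM enzyme. Signal taken at 0 min and again at 10 min.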
Pol kappa inh-1 – DNA polymerase kappa (human) inhibition | actives 0.53% (n = 400,000) | purified Pol kappa, fluorescent DNA synthesis assay, 10 min | Potency, µM (highest dose often 107 µM), without a hit: at the highest dose activity, negative = inhibition, usual class: inhibitors | Q9UBT6; further: on the % scale 0 is the no-effect control and ±100 the full control effect
Target sequence (Q9UBT6 whole entry, looked up): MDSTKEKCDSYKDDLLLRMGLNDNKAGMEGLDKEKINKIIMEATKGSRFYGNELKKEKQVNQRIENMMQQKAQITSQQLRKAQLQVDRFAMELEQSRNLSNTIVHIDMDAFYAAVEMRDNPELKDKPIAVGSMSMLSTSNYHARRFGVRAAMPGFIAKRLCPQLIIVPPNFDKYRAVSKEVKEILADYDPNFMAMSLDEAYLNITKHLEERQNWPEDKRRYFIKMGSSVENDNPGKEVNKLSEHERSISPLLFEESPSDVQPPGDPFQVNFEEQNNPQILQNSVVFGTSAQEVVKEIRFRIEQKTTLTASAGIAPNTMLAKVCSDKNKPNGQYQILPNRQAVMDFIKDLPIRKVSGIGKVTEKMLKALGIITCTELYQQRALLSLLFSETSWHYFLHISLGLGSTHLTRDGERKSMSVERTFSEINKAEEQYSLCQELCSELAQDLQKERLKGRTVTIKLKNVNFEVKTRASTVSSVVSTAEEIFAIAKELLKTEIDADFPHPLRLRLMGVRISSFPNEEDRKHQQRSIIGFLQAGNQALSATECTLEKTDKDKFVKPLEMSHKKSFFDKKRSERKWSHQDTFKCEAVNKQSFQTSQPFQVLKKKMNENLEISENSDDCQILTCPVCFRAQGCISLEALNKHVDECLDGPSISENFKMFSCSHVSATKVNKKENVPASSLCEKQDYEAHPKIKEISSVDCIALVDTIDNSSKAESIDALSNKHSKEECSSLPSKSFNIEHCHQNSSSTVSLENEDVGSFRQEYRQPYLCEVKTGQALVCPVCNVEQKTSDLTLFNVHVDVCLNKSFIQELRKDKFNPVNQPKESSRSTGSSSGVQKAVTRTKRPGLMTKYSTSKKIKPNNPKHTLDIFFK
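Inhibition of 10 nM Pol kappa is measured by a fluorescent read-out at 0 and 10 min following addition of 50 nM substrate (final), with a 15-min room-temperature compound preincubation.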
Pol iota inh – inhibitors of human DNA polymerase iota. Pol iota fluorescent replication assay, 10 min. AID 588590. actives 1% (n = 390,000). Q9UNA4. Potency, µM (titrated, usually from 115 µM), for the others: at the top dose activity, negative = inhibition, usual class: inhibitors
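Fluorescent replication assay read twice, at 0 min and 10 min after adding 50 nM (final) substrate. Enzyme (10 nM) and compounds were first incubated 15 min at room temperature; enzyme-free buffer wells were negative controls.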
L3MBTL1 inh – inhibitors of human L3MBTL1; Q9Y468; AlphaScreen L3MBTL1–H3K9me1 peptide binding; Potency, µM (highest dose often 57.1 µM), without a hit: top-dose activity, negative = inhibition, usual class: inhibitors; actives 0.66% (n = 230,000); further: on the % scale 0 is the no-effect control and ±100 the full control effect; nearly all actives have a fitted effect of over 60% in size
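L3MBTL1 50 nM + b-AHA-H3(1-15)K9me1 75 nM, 30 min RT; compound added, 30 min RT; streptavidin donor/Ni-chelate acceptor beads 10 ug/mL each final, 30 min RT dark; AlphaScreen read.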
PGK validate – validation of Trypanosoma brucei phosphoglycerate kinase inhibitors. actives 79% (n = 500). shares compounds with Pol kappa inh-1. Potency, µM (titrated, usually from 57.5 µM), for the others: at the highest dose activity change, negative = inhibition, usual class: inhibitors. TbPGK coupled GAPDH assay, Kinase-Glo luminescence; further: on the % scale 0 is the no-effect control and ±100 the full control effect; nearly all actives have a fitted effect of over 65% in size
Pol iota confirm – Inhibitors of human DNA polymerase iota, confirmation. shares compounds with Pol kappa inh-1. Pol iota primer extension, TAMRA/BHQ fluorescence. Potency, µM, hits mostly inhibitors. actives 77% (n = 1,500)
Pol kappa inh-2 – Pol kappa (human) inhibition, cherry-pick confirmation. actives 76% (n = 920). purified Pol-kappa, fluorescent strand-displacement substrate. AID 720501. Potency, µM, actives largely listed as inhibitors. shares compounds with Pol eta inh-1
Pol eta inh-2 – confirmation of human DNA polymerase eta inhibitors; shares compounds with Pol eta inh-1; Pol eta primer extension, TAMRA/BHQ fluorescence, 10 min; Potency, µM, usual class: inhibitors; actives 64% (n = 2,600); AID 720502
* marks the source's active call; other numbers are inactive results; ? = inconclusive; · = no result shown; ! = a repeat was not active; [ ] = dose if it differs, or a comment. In the library only some 2.4% were active in any assay of this set; here they are far more common. The call rests on the fitted dose curve; in most records, active means well fitted curve in the direction sought with a large enough effect; inconclusive means small, poorly fitted or top-dose-only effect, or another doubt; inactive means no such curve, though single readings can be large; an effect the other way counts as inactive or inconclusive. Potency means the concentration at half of the fitted maximal effect.

SMILES | Pol beta inh | Pol eta inh-1 | Pol kappa inh-1 | Pol iota inh | L3MBTL1 inh | Pol iota confirm | Pol eta inh-2 | others
Cc1cc(/C=C2/C(=O)NC(=O)N(c3ccc(Br)cc3)C2=O)c(C)n1C | -29.1% | -10.9% | -12.3% | -17.8%[58.9 µM] | -5.1% | · | ·
Cn1cccc1/C=C1\C(=O)NC(=O)N(CCC2=CCCCC2)C1=O | 1.0% | -6.9% | -14.1% | ? | -2.5% | · | ·
O=C1NC(=S)N(c2ccccc2)C(=O)/C1=C/c1ccco1 | 10µM* | 0.794µM* | 2.51µM* | 1.58µM* | -0.4%[2.29 µM] | 0.474* | 0.757* | PGK validate=0.326µM*;Pol kappa inh-2=0.67*
O=C(Cc1cc(=O)oc2cc(O)ccc12)NN=Cc1ccc(N(CCCl)CCCl)cc1 | · | 15.8µM* | ? | ? | · | ? | ?
CN(C)[C@@H]1C(=O)C(C(N)=O)=C(O)[C@@]2(O)C(=O)C3=C(O)c4c(O)cccc4[C@@](C)(O)[C@H]3[C@H](O)[C@@H]12 | 2.82µM* | 3.98µM* | 2.82µM* | ? | 1µM*! | 9.47* | 26.9* | Pol kappa inh-2=8.44*
COc1ccc(NC(=O)N2CCC3(CC2)CCN(C(=O)Oc2ccccc2)CC3)cc1 | · | · | -8.4%[60.1 µM] | · | · | · | ·
Cc1ccc(N2C(=O)NC(=O)/C(=C\c3cc(C)n(-c4sc5c(c4C#N)CCCC5)c3C)C2=O)cc1 | ? | 20µM* | -37.3% | ? | -16.4% | 67* | 19*
COc1cc(/C=C2/C(=O)NC(=O)N(c3ccccc3)C2=O)ccc1O | 1.8% | 9.8% | 3.1% | 17.3% | -10.1% | · | ·
COc1ccc(/C=C2/C(=O)NC(=O)N(c3ccccc3)C2=O)cc1CN1C(=O)c2ccccc2C1=O | 11.0% | -4.3% | -1.8% | -1.6% | · | · | ·
CNc1ccc2oc(C[C@@H]3OC4(CC[C@@H]3C)O[C@H](C(C)C(=O)c3ccc[nH]3)[C@H](C)C[C@H]4C)nc2c1C(=O)O (some centres not stated) | · | · | -6.2%[60.1 µM] | · | · | · | ·
Cc1cc(/C=C2\C(=O)NC(=O)N(c3ccc(Cl)cc3)C2=O)c(C)n1-c1cccc(C(=O)O)c1 | ? | 20µM* | -96.2% | 17.8µM* | · | 59.7* | 6.75* | Pol kappa inh-2=16.8*
O=[N+]([O-])c1cc(S(=O)(=O)c2ccc(O)c([N+](=O)[O-])c2)ccc1O | 11.2µM* | 2.82µM* | 44.7µM* | 17.8µM* | 10µM* | 59.7* | 30.1* | Pol kappa inh-2=6.7*
COc1ccc(/C=C2/C(=O)N(Cc3ccco3)C(=O)N(C(C)C)C2=O)cc1 | 20µM* | 4.47µM* | 20µM* | 7.94µM* | ? | 21.2* | 10.7* | PGK validate=?
COc1ccc(CN2CCN(C(=O)Cn3c(=O)oc4cc(Cl)ccc43)CC2)c(OC)c1OC | -18.7% | ? | 12.2% | 17.7% | · | · | ·
C[C@H]1CN([C@@H](C)CO)C(=O)c2cccc(NC(=O)c3ccc(-c4nccs4)cc3)c2O[C@@H]1CN(C)C(=O)Nc1cccc2ccccc12 | · | -4.2% | 0.0% | 59.8% | 0.1% | · | ·
CC(=O)Nc1c2sscc-2n(C)c1=O | · | · | -8.3%[60.1 µM] | · | · | · | ·
Cc1cc(C)cc(N2C(=O)NC(=O)/C(=C\c3cccn3-c3ccccc3)C2=O)c1 | -2.7% | -5.0% | -16.5% | ? | 0.6% | · | ·
O=C(O)CCn1cc(C=C2C(=O)NC(=S)NC2=O)c(-c2cc3ccccc3oc2=O)n1 | -25.4% | 20µM* | ? | 39.8µM* | -21.5% | 67* | 30.1*
O=C(O)CCn1cc(C=C2C(=O)NC(=S)NC2=O)c(-c2ccccc2)n1 | 13.3% | -12.6% | -1.9% | 70.7% | ? | · | ·
CNCC(O)c1ccc(OC(=O)C(C)(C)C)c(OC(=O)C(C)(C)C)c1 (configuration not stated) | · | -12.8% | -17.5% | ? | 7.1% | · | ·
Cc1ccc(/C=C2/C(=O)NC(=O)N(CCc3ccc(F)cc3)C2=O)o1 | 16.2% | ? | -19.2% | ? | -5.6% | · | ·
CC(C)CS(=O)(=O)C1=NN2C(=N)/C(=C\c3ccc(OC(=O)c4ccco4)cc3)C(=O)N=C2S1 | 44.7µM* | 20µM* | ? | 14.1µM* | · | 75.2* | 23.9*
CN(C)c1ccc(/C=C2/C(=O)NC(=O)N(Cc3ccco3)C2=O)cc1 | ? | 6.31µM* | 35.5µM* | 15.8µM* | ? | 67* | 37.9* | Pol kappa inh-2=29.9*
Cc1cc(/C=C2\C(=O)NC(=O)N(c3ccc(Br)cc3)C2=O)c(C)n1-c1cc(C(=O)O)cc(C(=O)O)c1 | 28.2µM* | 2.51µM* | 2.82µM* | ? | · | 21.2* | 12* | PGK validate=?;Pol kappa inh-2=2.99*
O=C1NC(=O)N(CCc2ccc(F)cc2)C(=O)/C1=C/c1ccco1 | 3.16µM* | 20µM* | ? | 12.6µM* | · | 67* | 47.8* | PGK validate=8.19µM*
SMILES | Pol beta inh | Pol eta inh-1 | Pol kappa inh-1 | Pol iota inh | L3MBTL1 inh | Pol iota confirm | Pol eta inh-2 | others
CCCCOC(=O)N(C)SN(C)C(=O)Oc1cccc2c1OC(C)(C)C2 | · | · | 13.6%[60.1 µM] | · | · | · | ·
CC(=O)CC(c1ccccc1)c1c(O)c2cc(O)ccc2oc1=O (configuration not stated) | · | · | -11.6%[60.1 µM] | · | · | · | ·
COc1ccccc1/C=C1\C(=O)NC(=S)N(c2ccccc2)C1=O | 2.1% | -19.5% | -3.6% | ? | · | · | ·
CC[n+]1c(-c2ccccc2)c2cc(N)ccc2c2ccc(N)cc21 | · | 4.47µM* | 20µM* | 39.8µM* | · | 15* | ? | Pol kappa inh-2=9.47*
CCOc1cccc(N2C(=O)/C(=C/c3ccco3)C(=O)NC2=S)c1 | 7.94µM* | 3.16µM* | 22.4µM* | ? | -91.7% | 9.47* | 15.1* | PGK validate=9.19µM*
Cc1ccc(C(=O)COC(=O)c2cccc(NC(=O)c3ccc(Br)cc3)c2)cc1 | -14.0% | ? | 1.1% | 28.8% | · | · | ·
COc1ccc(-n2c(O)c(/C=C/C=Nc3ccccc3)c(=O)[nH]c2=O)cc1 | 20.6% | 20µM* | -10.7% | ? | -6.4% | 59.7* | 75.7* | Pol kappa inh-2=37.7*
O=C1NC(=S)NC(=O)C1=Cc1cccn1-c1ccc(O)cc1 | 25.1µM* | 3.55µM* | 17.8µM* | 2.24µM* | · | 7.52* | 6.01* | PGK validate=16.3µM*
CCCC(Cn1cncn1)c1ccc(Cl)cc1Cl (configuration not stated) | · | · | 13.4%[60.1 µM] | · | · | · | ·
COc1ccc(N2C(=O)NC(=O)/C(=C/c3ccc(N4CCOCC4)cc3)C2=O)cc1 | -2.2% | · | · | · | -5.5% | · | ·
Cn1cccc1/C=C1/C(=O)NC(=O)N(C(C)(C)C)C1=O | -1.4% | 8.4% | -17.0% | 20.9% | -1.3% | · | ·
